TDP1 cell noCPT = qHTS for Inhibitors of human tyrosyl-DNA phosphodiesterase 1 (TDP1): qHTS in cells in absence of CPT; DT40 Tdp1-/- hTDP1 cells, no CPT, ATP luminescence, 48 h; hit rate 15% among 420,000; Potency, µM (titrated, usually from 46.2 µM), without a hit: top-dose activity change, negative = growth inhibition, actives largely listed as inhibitors; further: potency means the concentration at half of the fitted maximal effect; on the % scale 0 is the no-effect control and ±100 the full control effect; nearly all actives have a fitted effect of over 55% in size
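Chicken DT40 Tdp1-/- cells stably complemented with human TDP1 were seeded at 400 cells/well with DMSO in place of 20 nM camptothecin. After compound pinning, cells grew at least 48 hr at 37 °C; viability read by CellTiter-Glo luminescence.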
IL-1B inflam inh = inflammasome signaling inhibition, IL-1 beta readout; THP-1 LPS/ATP IL-1B secretion, AlphaLISA, 16 h; hits give low values; activity change, % at 57.5 µM; hit rate 4.7% among 360,000; AID 743279; in the data active means activity change below about -50%; inconclusive means mostly about -30% to -49%; further: on the % scale 0 is the no-effect control and ±100 the full control effect
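THP-1 cells pretreated 1 hr with compounds (up to 57.5 uM final), then stimulated with LPS (250 ng/mL final) plus ATP (1.25 mM final); secreted IL-1B measured by AlphaLISA after 16 hr, decreased signal indicating inhibition.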
TGFb inhibitor = blocks TGF-b signaling; HepG2 CAGA-GFP TGF-b/SMAD3 reporter, GFP fluorescence, 18 h; TGF-beta stimulated, 500 pg/mL final; Potency, µM (top dose mostly 46.1 µM), for inactives: at the top dose activity, negative = inhibition, usual class: inhibitors; hit rate 1.2% among 410,000; AID 588855; further: potency means the concentration at half of the fitted maximal effect; on the % scale 0 is the no-effect control and ±100 the full control effect; nearly all actives have a fitted effect of over 65% in size
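Smad-responsive CAGA-GFP expression was quantified in HEPG2 cells exposed to compounds and 500 pg/mL final TGF-beta for 18 h at 37 degrees C; unstimulated wells defined full inhibition.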
DT40 TDP1 CPT = DT40-hTDP1 cell growth loss with CPT; chicken DT40 Tdp1-/-;hTDP1 cells + 20 nM CPT, ATP luminescence, 48 h; Potency, µM (series often up to 46.2 µM), inactives show at the highest dose activity change, negative = growth inhibition, usual class: inhibitors; hit rate 12% among 420,000; AID 686979; further: potency means the concentration at half of the fitted maximal effect; on the % scale 0 is the no-effect control and ±100 the full control effect; nearly all actives have a fitted effect of over 55% in size
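Cell growth measured by CellTiter-Glo luminescence after a minimum 48 h, 37 C compound exposure with 20 nM CPT in Tdp1-knockout DT40 cells stably expressing hTDP1, seeded 400/well; qHTS titration format.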
ASM inhibitor = human S-ASM enzyme inhibition | Potency, µM (titrated, usually from 57.5 µM), without a hit: at the top dose activity change, negative = inhibition, usual class: inhibitors | P17405 | placental ASM, HMU-PC fluorogenic substrate, 60 min | hit rate 0.006% among 340,000 | AID 504937; further: potency means the concentration at half of the fitted maximal effect
Target sequence (P17405 47-631 limits assumed): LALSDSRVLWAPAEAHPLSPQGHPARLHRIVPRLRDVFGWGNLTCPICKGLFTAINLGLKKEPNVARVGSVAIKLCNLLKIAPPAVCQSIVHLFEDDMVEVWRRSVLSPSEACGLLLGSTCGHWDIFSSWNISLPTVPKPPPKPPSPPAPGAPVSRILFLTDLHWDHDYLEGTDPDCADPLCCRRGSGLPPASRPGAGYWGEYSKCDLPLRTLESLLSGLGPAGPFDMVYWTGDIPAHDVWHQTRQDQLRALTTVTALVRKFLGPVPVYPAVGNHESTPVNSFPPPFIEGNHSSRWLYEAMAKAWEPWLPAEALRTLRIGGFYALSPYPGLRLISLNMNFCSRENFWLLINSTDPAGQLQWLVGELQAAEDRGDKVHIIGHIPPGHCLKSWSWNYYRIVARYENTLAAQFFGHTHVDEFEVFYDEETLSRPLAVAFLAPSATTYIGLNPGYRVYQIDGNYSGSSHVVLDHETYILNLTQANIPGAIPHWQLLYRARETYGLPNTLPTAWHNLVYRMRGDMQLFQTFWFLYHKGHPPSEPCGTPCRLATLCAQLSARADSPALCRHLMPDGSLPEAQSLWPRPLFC
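HMU-PC0 cleavage (9 uM final) by human placental ASM, 60 min at 37 °C following 10 min compound exposure at RT; stopped at pH 10, fluorescence Ex 386/Em 447 nm.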
HepG2 tox = counter-screen for TGF-b inhibitors: cytotoxicity in HepG2 cells | HepG2 CAGA-GFP viability, ATP luminescence, 18 h | hit rate 0.76% among 410,000 | Potency, µM (titrated, usually from 46.1 µM), for inactives: top-dose activity change, negative = cytotoxicity, most hits filed as cytotoxic; further: potency means the concentration at half of the fitted maximal effect
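CellTiter-Glo luminescence gave cytotoxicity after 18 hours at 37 degrees C. The cells were HepG2 CAGA-GFP in 1% FBS DMEM, stimulated with 500 pg/mL TGF-beta after compound addition. %Activity was normalised to no-cell wells (complete cell-killing) and DMSO (no toxicity), and curves were fitted and classified.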
Active calls of the source: *; i = inactive; ? = inconclusive; . = no result shown. Most compounds without a hit are left out; they make up all but 19% or so of the library. Unless noted, the call rests on the fitted dose curve; in most records, active means well fitted curve in the direction sought with a large enough effect; inconclusive means small, poorly fitted or top-dose-only effect, or another doubt; inactive means no such curve, though single readings can be large; an effect the other way counts as inactive or inconclusive.

SMILES	TDP1 cell noCPT	IL-1B inflam inh	TGFb inhibitor	DT40 TDP1 CPT	ASM inhibitor	HepG2 tox
COc1ccccc1N(CC(O)Cn1c2ccccc2c2ccccc21)S(=O)(=O)c1ccccc1 (centres undefined)	?	-100.9*	?	?	-8.8%	-32.8%
O=C(CSc1nc(C(F)(F)F)cc(=O)[nH]1)N1CCC(Cc2ccccc2)CC1	11.6µM*	-19.3	0.9%	-10.9%	-5.8%	-0.3%
COCCCNc1ccn2nc(-c3ccccc3)cc2n1	-22.7%	-9.8	-10.4%	-22.1%	.	-5.9%
COc1cc(Cl)c(C)cc1N1C(=O)[C@@H]2C[C@H]1CN2Cc1ccccn1	-17.2%	.	.	-3.3%	.	.
CCN(CCC(=O)O)c1ccc(/C=C/c2ccnc3ccccc23)cc1	?	.	98.9%	2.3%	.	-30.9%
CN1CCCC1CCNS(=O)(=O)c1ccc(Br)cc1 (centres undefined)	9.2µM*	7.1	?	?	2.2%	-17.4%
COc1ccccc1NS(=O)(=O)c1ccc2oc(SCC(=O)N3CCNC3=O)nc2c1	?	-5.0	-18.7%	3.66µM*	-3.1%	-17.8%
O=[N+]([O-])c1ccc(/C=C/c2ccnc3ccccc23)cc1	15.8µM*	.	-16.2%	11.2µM*	.	-8.3%
Oc1ccc(/C=N/Nc2nc(N3CCCCCC3)nc(N3CCCCCC3)n2)c(O)c1	?	-98.6*	?	?	?	i
Cn1c(N2CCOCC2)nc2c1c(=O)n(Cc1ccc(Cl)cc1)c(=O)n2C	?	-1.6	23.1%	?	-2.0%	6.4%
COc1ccc(NC(=O)c2cc3ccc(O)cc3o/c2=N\O)cc1	?	?	-1.1%	4.11µM*	13.6%	-33.1%
O=C(Nc1cc(Cl)ccc1Cl)N1CCCC1	18.4µM*	-25.9	6.1%	20.6µM*	1.3%	7.5%
CC(C)NC(=O)C1CCC(Cn2c(=O)c3sccc3n(CC(=O)NCc3ccccc3)c2=O)CC1 (centres undefined)	10.0%	.	-6.1%	1.5%	.	3.3%
O=C(NCc1ccc(F)cc1)C(=O)Nc1nc(C23CC4CC(CC(C4)C2)C3)cs1	?	-2.1	12.9%	?	.	-27.2%
C[C@@H]1CCCCO[C@H](CN(C)Cc2ccc3c(c2)OCO3)[C@@H](C)CN([C@H](C)CO)C(=O)c2cc(NC(=O)c3ccccc3)ccc2O1	14.6µM*	?	?	20.6µM*	.	1.9%
O=C(NCCCc1nc2ccccc2n1Cc1ccc(F)cc1)C1CCCCC1	25.9µM*	.	12.6µM*	?	.	-53.2%
O=c1nc(-c2ccccc2)c2cc(SC(F)F)ccc2[nH]1	0.411µM*	5.3	18.0%	-5.5%	162.4%	4.4%
O=C(CSc1nnc(NC2CCCCC2)s1)Nc1ccc2c(c1)C(=O)c1ccccc1C2=O	?	-29.7	1.1%	?	-20.6%	-3.5%
COc1ccc(/C(C)=N/Nc2nccnc2Cl)cc1	-9.5%	-51.6*	?	-16.0%	6.0%	-64.3%
Cn1c(-c2ccc(Br)cc2)cnc1NCc1cccnc1	-11.6%	14.4	0.7%	-13.9%	5.5%	-1.1%
COc1ccc(-c2nc3ccccc3n3c(-c4ccccc4)c4c(=O)n(C)c(=O)n(C)c4c23)cc1OC	?	.	-1.3%	-21.9%	.	-3.5%
O=c1nc(-c2ccccc2)c2cc(Br)ccc2[nH]1	0.231µM*	-24.4	2.4%	0.326µM*	131.3%	-12.1%
CCOC(=O)c1ccc(NC(=O)CCC(=O)N2CCSc3ccccc32)cc1	13µM*	.	?	23.1µM*	.	-36.0%
Cn1nc(C(=O)OCC(=O)NC2CCS(=O)(=O)C2)c2ccccc2c1=O (centres undefined)	3.1%	3.3	-1.1%	9.1%	0.5%	-0.3%
CCOC(=O)c1ccc(NC(=O)c2ccc(NS(C)(=O)=O)cc2)cc1	?	-6.2	0.2%	?	-7.6%	-14.1%
SMILES	TDP1 cell noCPT	IL-1B inflam inh	TGFb inhibitor	DT40 TDP1 CPT	ASM inhibitor	HepG2 tox
COc1ccc(C(=O)Oc2c(C)occc2=O)cc1OC	-3.2%	7.7	9.6%	4.5%	-0.9%	-1.3%
COc1cc(F)ccc1-c1csc(C(C)(NC(C)=O)c2ccccc2)n1 (centres undefined)	5.17µM*	-5.9	-2.1%	11.6µM*	.	-19.8%
CC(=O)C[C@@H](O)CC(=O)[C@@H]1OC(=O)CCCCC/C=C/Cc2ccccc21	-26.6%	-10.8	-2.6%	-1.4%	1.4%	-15.0%
CC12CCC(C(=O)N/N=C/c3ccc(O)cc3O)(OC1=O)C2(C)C (centres undefined)	10.3µM*	161.2	-2.9%	10.3µM*	34.0%	14.1%
CC(Sc1nnnn1-c1ccc(O)cc1)c1nc2ccccc2c(=O)[nH]1 (centres undefined)	-28.2%	27.1	3.3%	-22.8%	-3.6%	6.5%
COc1ccc(S(=O)(=O)N2CCN(c3nc(-c4cccnc4)nc4ccccc34)CC2)cc1	8.2µM*	-21.9	-19.0%	18.4µM*	-2.5%	-23.6%
COc1ccccc1CNC(=O)CCn1c(=O)c2ccccc2n(CC(=O)Nc2ccc(C)cc2)c1=O	?	.	4.1%	?	.	-24.4%
COc1ccc(C(=O)NC2CC2)cc1OC1CCN(Cc2ccc(Cl)cc2)CC1	?	i	3.9%	?	2.3%	24.7%
O=C(N=Nc1c(O)[nH]c2ccc(Br)cc12)c1cc(-c2cccs2)nc2ccccc12	6.51µM*	19.9	-3.5%	4.61µM*	-3.4%	-39.7%
COc1cc2c(cc1OC)CN(CC(=O)Nc1ccc(C)c(C)c1)CC2	-14.0%	-4.5	-0.6%	?	1.1%	-22.9%
CCS(=O)(=O)N1CCc2cc(C(=O)Nc3ccc(OC)c(Cl)c3)ccc21	18.4µM*	.	-26.3%	?	.	-26.6%
CCn1c(SCC(=O)N2CCCCCC2)nc2ccccc2c1=O	?	-10.6	-18.7%	20.6µM*	3.6%	-3.2%
c1ccc2c(c1)nc(N1CCCCCC1)c1nncn12	?	27.8	-12.4%	?	.	-20.1%
C/C(=N\Nc1nc(N2CCCCC2)nc(N2CCOCC2)n1)c1ccccc1O	20.6µM*	-86.3*	-24.0%	?	-22.4%	-49.9%
